Source: PubChem BioAssay (NCATS)
Inconclusive results are not listed. A call without a number means that no potency is given here. Activity calls are given as the source filed them. Calls follow the shape of the full dose curve.

Assay: S16 Schwann cell PMP22 intronic element beta-lactamase assay (AID 624044); also: nearly all actives have a fitted effect of over 15% in size
Settings: S16 rat Schwann cells, PMP22 element beta-lactamase FRET, 24 h; series mostly up to 38.3 µM
Method in brief: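 Rat S16 Schwann cells with beta-Lac driven by a PMP22 intronic element, compound-treated 24 h at 37 °C. LiveBLAzer FRET B/G read: 460 nm normalized to potassium clavulanate vs DMSO; 535 nm FRET as viability; concentration-effect curves classified.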
With `CC(C)[N+](C)(CCC(C(N)=O)(c1ccccc1)c1ccccc1)C(C)C` the Potency was “inactive”.
In the case of `NC(=O)OCCCc1ccccc1`, the Potency is reported as “inactive”.
In the case of `CC(C)(C)OC(=O)c1ncn2c1[C@@H]1CCCN1C(=O)c1c(Br)cccc1-2`, the Potency is reported as “inactive”.
With `CC(C)NCC(O)c1ccc(N)c(C#N)c1` (stereo unspecified) the Potency was “inactive”.
For `C[C@]12C=CC(=O)C=C1CC[C@@H]1[C@@H]2CC[C@@]2(C)[C@H]1CC[C@]2(C)O`, the Potency was “inactive”.
In the case of `CCCCCCCCCCCC[N+](C)(C)CCOc1ccccc1`, the Potency is reported as “inactive”.
In the case of `C#C[C@]1(O)CC[C@H]2[C@@H]3CCC4=CC(=O)CCC4=C3C=C[C@@]21CC`, the Potency is reported as “inactive”.
In the case of `COc1ccc(CN2CCNCC2)c(OC)c1OC`, the Potency is reported as “inactive”.
With `Nc1ccc(N)cc1` the Potency was “inactive”.
In the case of `CC[C@]1(O)CC[C@H]2[C@@H]3CCC4=CCCC[C@@H]4[C@H]3CC[C@@]21C`, the Potency is reported as “inactive”.
In the case of `CCC1(CC)C(=O)NC(=O)NC1=O`, the Potency is reported as “inactive”.
